Laboratory results taken from paper PMC4552634, “A New Set of Chemical Starting Points with Plasmodium falciparum Transmission-Blocking Potential for Antimalarial Drug Discovery” (PLoS ONE, 2015).
Among all 13,000 compounds or so, about 3,200 (25%) showed an effect of 50% or more. This is one part of the list.

What follows are compounds tested on P. falciparum stage V gametocytes. Conditions: 48 h, 5 µM; inhibitor.
Set-up: BacTiter-Glo ATP luminescence viability of purified stage V gametocytes in 384-well plates, per cent inhibition versus DMSO

Structure (SMILES)	% Inhibition
FC(F)(F)c1ccc2[nH]c(-c3ccc(-c4cccc(CNCc5ccccc5)c4)s3)nc2c1.O=C(O)C(F)(F)F [TCMDC-132708]	-60.8%
COc1ccc2nccc([C@@H](O)CN3CCC(NC(=O)C(c4cc5ccccc5o4)N4CCN(c5ccccc5OC)CC4)CC3)c2c1 (stereo partly drawn) [TCMDC-140991]	13.75%
O=C(NCCCCN1CC=C(c2ccc3c(c2OCc2ccccc2)CCCC3)CC1)c1ccc(-c2ccc(C(F)(F)F)cc2)cc1 [TCMDC-138746]	-33.61%
C=CCn1c(SCc2c(C)noc2C)nc2scc(-c3cccs3)c2c1=O [TCMDC-125027]	-8.905%
Cc1cc(O)nc(NC(=N)NOCc2ccccc2)n1 [TCMDC-131683]	7.113%
COC(=O)c1cc(/C(C)=N/Nc2nc3ccccc3[nH]2)ccc1O [TCMDC-139075]	-14.17%
Cc1cc(Nc2nc(NCc3cccnc3)nc3ccccc23)n[nH]1 [TCMDC-135161]	33.23%
CC(C)C[C@@H](NC(=O)NC1CCC(CCN2C3CCC2CC(OC(=O)C(CO)c2ccccc2)C3)CC1)C(O)(c1ccccc1)c1ccccc1 (stereo partly drawn) [TCMDC-136459]	3.057%
CC(C)C[C@H](NC(=O)OC(C)(C)C)C(=O)Nc1ccc(Cc2ccc(NC(=O)[C@H](CC(C)C)NC(=O)OC(C)(C)C)cc2)cc1 [TCMDC-131866]	-6.979%
CCCc1cn2c3c(cc(C(=O)N[C@@H](Cc4ccccc4)[C@H](O)CNC4CCCCC4)cc13)N(CC)S(=O)(=O)CC2 [TCMDC-135773]	81.38%
CC(CCON1C(N)=NC(N)=NC1(C)C)c1ccc(Cl)c(Cl)c1 (stereo not shown) [TCMDC-123922]	56.56%
CN(C)CCN(C)Cc1ccc(-c2ccc(NC(=O)c3cccc(Cl)c3)cc2)cc1 [TCMDC-132593]	39.43%
CCOC(=O)N/N=C/[C@H](CCc1ccccc1)NC(=O)[C@H](CC(C)C)NC(=O)c1cc2cccc(OC)c2o1 [TCMDC-135928]	10.67%
O=C(Nc1ccc(N2CCC(Nc3ccccn3)CC2)cc1)c1cnc(Cl)c(Cl)c1 [TCMDC-134629]	28.05%
COc1ccc(Oc2ccc(Nc3ccnc4ccc(C(F)(F)F)cc34)cc2)cc1OC [TCMDC-138310]	-11.17%
O=C(NC1CCN(Cc2ccc(F)cc2)CC1)c1ccc(-c2cccc(C(F)(F)F)c2)s1 [TCMDC-134358]	-14.39%
CCc1cn2c3c(cc(C(=O)N[C@@H](Cc4ccccc4)[C@H](O)CNCc4ccccc4)cc13)N(C)S(=O)(=O)CC2 [TCMDC-135883]	74.56%
CCCCc1cc(N2CCC(NC(C)=O)C2)nc(Nc2ccc(C)cc2)n1 (stereo not drawn) [TCMDC-134020]	11.89%
Fc1ccc2nc(-c3ccc(-c4ccc(CN5CCN(CCN6CCOCC6)CC5)cc4)cc3)[nH]c2c1 [TCMDC-133926]	-0.4105%
Cc1cc(OCCCN2CCC(NS(=O)(=O)c3ccc(Cl)c(Cl)c3)C2)c2ccccc2n1 (stereo not shown) [TCMDC-136282]	-6.813%
CCCOc1ccccc1C(=O)Nc1nonc1-c1ccc(OCC)c(OCC)c1 [TCMDC-124767]	53.72%
COc1ccc2nccc([C@@H](O)CN3CCC(NCCOc4cccc(C(F)(F)F)c4)CC3)c2c1 [TCMDC-140507]	58.71%
O=C(Nc1ccc(-c2nc3ccccc3[nH]2)cc1)c1ccc([N+](=O)[O-])s1 [TCMDC-123726]	9.602%

Structure (SMILES)	% Inhibition
C=Cc1c(C2CCN(CCCCNC(=O)c3ccc(-c4ccc(C#N)cc4)cc3)CC2)ccc2c1CCCC2 [TCMDC-135273]	38.74%
Cc1ccc(C(=O)Nc2ccc(Cl)c(N3CCN(CCc4ccccc4)CC3)c2)cc1 [TCMDC-133536]	-30.75%
COc1ccc2nccc([C@@H](O)CN3CCC(NCc4cc5ccccc5[nH]4)CC3)c2c1 [TCMDC-140520]	22.46%
CN(C)c1ccc(NC(=O)Nc2ccnc3ccc(Br)cc23)cc1 [TCMDC-139326]	-66.68%
Cc1cnc(NCCc2ccc(F)cc2)nc1NCCC(=O)Nc1ccccc1 [TCMDC-134850]	59.7%
CCC[C@@H]([C@@H](CC(C)C)C(=O)N[C@H](C(=O)Nc1nccs1)C(C)(C)SCCNC(=O)OCC)N(O)C=O [TCMDC-137761]	30.89%
NC1=NC(c2ccccc2)(c2ccccc2)C(=O)N1CCCCc1ccccc1 [TCMDC-136488]	3.475%
Cc1cccc2c(/C=C/C(=O)NC3CCC(CCN4CCc5ccc(C#N)cc5CC4)CC3)c[nH]c12 (stereo not shown) [TCMDC-139665]	43.65%
O=C(Nc1ccc2c(c1)CCN2C1CCN(Cc2ccc(C(F)(F)F)cc2F)C1)c1ccco1 (stereo not shown) [TCMDC-135070]	-51.15%
CCCNC[C@@H](O)[C@H](Cc1ccccc1)NC(=O)c1cc2c3c(c1)c(CC)cn3CCS(=O)(=O)N2C [TCMDC-135863]	78.77%
CCCCNC(=O)[C@H](CC1CCCCC1)NC(=O)c1ccc(O)c(-c2ccc(OC)cc2)c1 [TCMDC-140803]	9.095%
CCOC(=O)c1[nH]c(-c2ccc(Cl)cc2)nc1NC(=S)NCCCN1CCOCC1 [TCMDC-138877]	37.64%
Nc1ncc(Cc2ccc3c(ccc4ccccc43)c2)c(N)n1 [TCMDC-137874]	19.52%
O=C(Nc1ccc(CCNCc2ccccc2)cc1)Nc1ccc(OC(F)(F)F)cc1 [TCMDC-141914]	-0.1841%
O=C(Nc1ccc(Cl)cc1)c1cc(Cl)ccc1NC(=O)C1(c2ccc(Cl)cc2)CCCC1 [TCMDC-136643]	-21.36%
Cc1cccc2[nH]c(-c3ccc(-c4ccc(CNCCN5CCNCC5)cc4)s3)nc12 [TCMDC-132870]	77.87%
Nc1nccc2ccc(-c3ccncc3)cc12 [TCMDC-138929]	32.25%
O=C(Nc1n[nH]c2nc(-c3ccco3)c(Br)cc12)c1ccc(CN2CCCC2)cc1 [TCMDC-141483]	10.19%
C=CCOC(=O)O[C@@H]1[C@@H](OC(=O)OCC=C)[C@@H](OC)O[C@H](COC(c2ccccc2)(c2ccccc2)c2ccccc2)[C@H]1OC(=O)OCC=C [TCMDC-139139]	34.95%
Cc1nc2c(Nc3nc(-c4ccncc4)cs3)ncnc2n1-c1ccccc1Cl [TCMDC-136288]	72.25%
Cc1ccc(NC(=O)c2c(C)noc2-c2snnc2C)cc1 [TCMDC-125783]	10.03%
CC(C)(C)c1ccc(Cn2c(=N)n(CC(=O)c3ccc(-c4ccccc4)cc3)c3ccccc32)cc1 [TCMDC-124030]	98.24%
O=C(NCCN1CCCC1)c1ccc(-c2ccc(-c3nc4ccccc4[nH]3)s2)cc1 [TCMDC-132314]	24.13%

Structure (SMILES)	% Inhibition
N#Cc1ccc2c(c1)CCN(CCC1CCC(NC(=O)c3cc4ccccc4[nH]3)CC1)CC2 (stereo not drawn) [TCMDC-139633]	-57.67%
c1ccc(Oc2ccc(Nc3nc(NCCc4cnc[nH]4)nc(NC4CCCC4)n3)cc2)cc1 [TCMDC-139745]	20.05%
COc1ccc(NC(=O)Nc2ccc(Nc3nc(C)cc(N(C)C)n3)cc2)cc1 [TCMDC-124960]	1.588%
OC(CNCCc1ccccc1)Cn1c2ccc(Cl)cc2c2cc(Cl)ccc21 (stereo not shown) [TCMDC-124135]	17.2%
CCN(CC)CCOc1ccc(C(O)(C#CC(O)(c2ccccc2)c2ccc(OCCN(CC)CC)cc2)c2ccccc2)cc1 (stereo not shown) [TCMDC-137197]	109.6%
CC(C(=O)Nc1ccc(Br)cc1Br)N1CCN(C(=O)c2ccco2)CC1 (stereo not drawn) [TCMDC-124879]	-7.948%
Cc1ccc(NC(=O)Nc2ccc(Cl)c(C(F)(F)F)c2)cc1-c1ccc(C(=O)Nc2ccncc2)cc1 [TCMDC-133700]	-87.03%
O=C(NCCCN1CCCC1=O)NCc1ccccc1 [TCMDC-123844]	3.062%
CN(C)CCNC(=O)N1CCCN(c2ncnc3cc(-c4ccccc4)sc23)CC1 [TCMDC-134389]	-9.14%
COc1cc2c(Nc3ccc(NC(=O)c4ccccc4)cc3)ncnc2cc1OCCCN1CCOCC1 [TCMDC-125873]	-52.63%
COc1cccc(CCc2ccc(O)c3c2C[C@H]2C[C@H]4[C@H](N(C)C)C(=O)C(C(N)=O)=C(O)[C@@]4(O)C(=O)C2=C3O)c1 [TCMDC-138636]	7.419%
O[C@H]1[C@H](OCc2ccc(-c3ccccc3)cc2)CC[C@@H]1N1CCCCC1 [TCMDC-132078]	-8.021%
CC(C)(C)NS(=O)(=O)c1cc(C(=O)N2CCC(CCN3CCC(O)(c4cccc(C(F)(F)F)c4)CC3)(c3cccc(F)c3)CC2)c(Cl)cc1F [TCMDC-135886]	93.87%
Cc1cc(N(C)C)nc(Nc2ccc(NC(=O)c3ccc(Br)o3)cc2)n1 [TCMDC-124972]	-1.025%
Cc1cc(N2CCN(CC3CCCCC3)CC2)nc(Nc2ccc(Br)cc2)n1 [TCMDC-137021]	-43.3%
CN(C)CCCOc1ccc(CN2CC[C@H](NC(=O)c3ccc(Cl)c(Cl)c3)C2)c2ccccc12 [TCMDC-140267]	76.67%
CCC(=O)Nc1cc(=O)[nH]c2nc(-c3ccc(Cl)cc3)nn12 [TCMDC-125473]	-75.71%
CCCCOC(=O)NCCCC[C@H](NC(=O)OC(C)(C)C)C(=O)N[C@H](C(=O)OC(c1ccccc1)c1ccccc1)[C@H]1O[C@@H](n2ccc(=O)[nH]c2=O)[C@@H]2OC(C)(C)O[C@@H]21 [TCMDC-131947]	9.174%
CCc1ccc(N2C(=O)C3C(Cc4ccc(OC(C)(C)C)cc4)NC4(C(=O)N(Cc5ccccc5)c5ccc(F)cc54)C3C2=O)cc1 (stereo not drawn) [TCMDC-139770]	11.03%
COc1ccc2nccc([C@@H](O)CN3CCC(NCc4cc5c(Cl)cccc5[nH]4)CC3)c2c1 [TCMDC-140695]	48.39%
CCN(CC)CCN(Cc1ccc(-c2ccc(C(F)(F)F)cc2)cc1)C(=O)Cn1c(CCc2cc(F)c(F)c(F)c2)nc(=O)c2ccccc21 [TCMDC-140944]	66.72%
